CHX counter: affects cycloheximide protein synthesis inhibition readout, counter-screen; cell reporter, cycloheximide protein synthesis inhibition counterscreen; max response, %; 12% of 300,000 active; in the data active means max response mostly above about 13%, no sharp cut-off; inactive means mostly below about 14%; further: read at 38.3 µM for the half of the compounds with a filed dose; 0% is about no effect
Sm TGR inh: blocks Schistosoma mansoni thioredoxin glutathione reductase; purified TGR, DTNB reduction, TNB absorbance 405 nm; AID 485364; Potency, µM (doses to about 114 µM), for inactives: at the highest dose activity change, negative = inhibition, usual class: inhibitors; 3% of 360,000 active; further: potency means the concentration at half of the fitted maximal effect; on the % scale 0 is the no-effect control and ±100 the full control effect; nearly all actives have a fitted effect of over 60% in size
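Kinetic colorimetric format: TGR-catalysed, NADPH-driven DTNB reduction monitored via TNB absorbance. Enzyme dispensed at 20 nM; compound exposure 15 min at room temperature before reaction start.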
Pf growth 48h: inhibits P. falciparum growth in the first generation, 48 h | Potency, µM (top dose mostly 28.7 µM), for the others: at the highest dose activity change, negative = inhibition, usual class: inhibitors | 5.9% of 310,000 active | AID 504832 | P. falciparum luciferase growth in erythrocytes, 48 h; further: potency means the concentration at half of the fitted maximal effect; on the % scale 0 is the no-effect control and ±100 the full control effect
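Compounds are pin-transferred into medium, infected erythrocytes (2% hematocrit, 0.1% parasitemia final) are added, and plates sit one parasite generation at 37 C in 5% CO2. Detection reagent is then added and luminescence measured.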
Shiga inhibitor: Shiga toxin inhibition | Vero cells, Shiga toxin protein synthesis inhibition reporter | inhibition, % at 38.7 µM | 9.2% of 290,000 active; in the data active means inhibition mostly above about 28%, no sharp cut-off; inactive means mostly below about 43%; further: 0% is about no effect
NS1 inh: inhibitors of influenza NS1 protein function; Potency, µM (series often up to 46.1 µM), for the others: top-dose activity, positive = more growth; 0.4% of 270,000 active; AID 2326; calls by dose curve; further: potency means the concentration at half of the fitted maximal effect; actives are rising curves; nearly all actives have a fitted effect of over 50% in size
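A cell-based growth assay was used: compounds that relieve NS1-induced slow growth of budding yeast raise OD600. Assay medium was yeast nitrogen base with ammonium sulphate and -URA supplement, pH 6.0, with 2% galactose.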
Pf growth 96h: P. falciparum growth inhibition at 96 hours | P. falciparum luciferase reporter growth, 96 h | Potency, µM (highest dose often 28.7 µM), without a hit: at the highest dose activity change, negative = inhibition, actives largely listed as inhibitors | 6.9% of 320,000 active; further: potency means the concentration at half of the fitted maximal effect; on the % scale 0 is the no-effect control and ±100 the full control effect
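96 h incubation, 37 C, 5% CO2, of luciferase-reporter P. falciparum-infected RBCs (2% hematocrit, 0.05% parasitemia final) with test compounds; endpoint luminescence.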
* hit, by the source's call; u = inconclusive; x = no result given; [ ] = remark or other dose. Compounds with a hit are over-represented: about 21% of the library has one in this group of screens. Unless noted, the call rests on the fitted dose curve; in most records, active means well fitted curve in the direction sought with a large enough effect; inconclusive means small, poorly fitted or top-dose-only effect, or another doubt; inactive means no such curve, though single readings can be large; an effect the other way counts as inactive or inconclusive.

SMILES | CHX counter | Sm TGR inh | Pf growth 48h | Shiga inhibitor | NS1 inh | Pf growth 96h
COC(=O)c1nnn(CC(=O)Nc2ccc(Br)c(C)c2)c1N | x | 8.8% | x | x | x | x
Cc1cc2n(n1)C(c1ccccc1)Nc1ccccc1-2 (centres undefined) | 8.9 | 3.6% | 22.1% | 13.7 | -8.6% | u
COc1ccc(Nc2sc(C(=O)c3ccc(Cl)cc3)c(N)c2C(=O)Nc2ccccc2OC)cc1 | -1.1 | -0.4% | 10.4µM* | -18.4 | 0.0% | x
Cc1ccccc1NC(=O)Cn1c(CCC(=O)O)ccc1-c1cccs1 | 1.1 | 39.8µM* | 3.3% | 30.4 | 12.0% | 49.6%
Cc1ccc(-c2noc(-c3ccccc3C(=O)NCc3ccco3)n2)cc1 | 33.1* | u | 43.9% | 62.6* | -13.0% | 66.6%
COc1ccc(S(=O)(=O)N(CC(=O)NCc2ccncc2)Cc2ccccc2)cc1 | -3.1 | 1.7% | u | -4.0 | -4.3% | 5.22µM*
O=C(O)c1ccc(NC(=S)Nc2ccccc2)cc1 | 15.7* | -25.4% | 49.4% | -13.7 | 11.4% | 81.8%
CCOC(=O)CC(=O)CSc1nc(CC)c(C)cc1C#N | 14.8 | -22.9% | -22.3% | 4.3 | 13.8% | u
COc1ccc(N(CC(=O)NC2CC3CCC2C3)S(=O)(=O)c2ccc(C)cc2)cc1OC (centres undefined) | -6.7 | 8.5% | u | -12.0 | 11.9% | 23.2%
C/C(=N\O)c1oc2ccc3c(C)cc(=O)oc3c2c1C | 0.3 | 13.8% | 13.4% | -9.6 | -4.4% | 26.0%
Cc1nn(-c2ccccc2)c2nc3c(cc12)C(=O)CCC3 | -1.5 | -0.4% | 2.3% | -12.3 | -5.6% | u
Cc1ccsc1C=Nc1ccc(O)cc1 | 14.9* | 17.8µM* | u | 34.0 | 26.8% | 16.5%
CCOc1cc(-c2nc(C)c(C(C)=O)n2O)ccc1OCC(=O)Nc1ccccc1 | 5.7 | -5.8% | -6.4% | 49.3 | x | u
Cc1ccccc1C(=O)N1CCC(C(=O)Nc2nc3ccc(F)cc3s2)CC1 | x | -4.6% | u | x | x | u
COc1ccc(C[C@H]2CN3C(=NC[C@@H]3C(C)C)N2CCNC(=O)CCC2CCCCC2)cc1 | -0.9 | -1.6% | u | -12.6 | 3.7% | 4.65µM*
CCn1cc(C(=O)NCCc2ccc(OC)c(OC)c2)c(=O)c2cc(S(=O)(=O)N3CCC(C)CC3)ccc21 | x | 7.1% | x | x | x | x
O=C(Nc1ccccc1)Nc1nc(-c2ccccc2)cs1 | 44.7* | 8.5% | -2.5% | 38.5 | -6.1% | 23.6%
Cn1cc(S(=O)(=O)N2CCOCC2)cc1C(=O)NCc1ccccc1Cl | 1.3 | 2.6% | 68.7% | -7.2 | -24.5% | u
Cc1ccc(NC(=O)CCS(=O)(=O)c2cccc3nonc23)c(Br)c1 | 13.1 | 31.6µM* | 9.8% | -2.4 | -9.6% | 3.0%
CCn1cc(C(=O)NCCc2ccc(OC)c(OC)c2)c(=O)c2cc(S(=O)(=O)N3CCOCC3)ccc21 | -0.6 | 1.3% | 10.4µM* | 13.5 | -2.0% | u
NC(=O)CSc1nnc(-c2ccccn2)n1N | 0.4 | 4.7% | 27.6% | 36.2 | -3.7% | 2.4%
Cc1cc(-c2ccc(C)c(S(=O)(=O)N3CCN(c4cccc(C(F)(F)F)c4)CC3)c2)on1 | x | 9.2% | x | x | x | x
COc1ccc(C(c2nnnn2Cc2ccccc2)N2CCN(c3nc4ccccc4s3)CC2)cc1 (centres undefined) | -3.3 | 0.0% | 5.22µM* | -8.2 | 12.0% | x
CC(=O)Nc1c(I)c(C(=O)N[C@H]2[C@@H](O)[C@H](O)[C@H](CO)O[C@@H]2O)c(I)c(N(C)C(C)=O)c1I | x | x | -9.1%[12.8 µM] | x | x | -26.5%[12.8 µM]
CC(=O)Nc1ccc(OCC(O)CN2CCN(c3ccc(Cl)cc3)CC2)cc1 (centres undefined) | -1.9 | -2.5% | u | -10.5 | 2.6% | u
SMILES | CHX counter | Sm TGR inh | Pf growth 48h | Shiga inhibitor | NS1 inh | Pf growth 96h
Cc1nc2ccc(NC(=O)N3CCSCC3)cc2nc1C | -2.8 | 1.3% | 15.2% | 4.4 | 1.4% | u
O=c1[nH]c(SCc2ccc(Cl)cc2)nc2ccccc12 | 3.2 | 11.6% | u | 20.6 | 5.9% | 13.1µM*
O=C1C2CCCN2C(=S)N1c1cc(Cl)ccc1Cl (centres undefined) | x | 4.6% | u | x | x | u
CCn1cc(CN2CCc3c([nH]c4ccccc34)C2c2ccc(F)c(OC)c2)c(C)n1 (centres undefined) | 2.6 | -10.5% | 11.7µM* | 4.3 | -0.6% | u
COc1ccc(C(C[N+](=O)[O-])C2(c3ccc(OC)c(OC)c3)C(=O)c3ccccc3C2=O)cc1 (centres undefined) | -3.0 | 0.2% | -11.6% | -9.9 | -14.8% | 101.5%
Cc1ccc(Nc2nc3nonc3nc2Nc2cccc(C(F)(F)F)c2)cc1Cl | x | 1.6% | x | x | x | x
Cc1sc(NC(=O)Cc2ccc3c(c2)OCO3)nc1-c1ccc2c(c1)CCN2C(=O)c1cccc(F)c1 | -1.1 | 5.1% | u | 2.9 | u | 6.57µM*
CCc1nnc(NC(=O)CCC(=O)Nc2ccccc2)s1 | -1.7 | 6.6% | 4.4% | 2.0 | -6.0% | 21.9%
Cc1ccc(S(=O)(=O)N2CCC(C(=O)N3CCCC3C(=O)N[C@@H](CC(C)C)C(=O)NCC(N)=O)CC2)cc1 (some centres undefined) | -2.3 | 3.2% | u | -3.9 | 12.0% | 6.57µM*
O=C(Nc1ccc2c(c1)oc1ccc(S(=O)(=O)N3CCCC3)cc12)C1CC1 | -1.5 | -2.0% | u | 3.1 | -1.0% | x
NCCCCCc1cnc[nH]1 | -1.7 | x | x | 16.0 | x | x
NC1=NC(=O)/C(=C\c2ccc(O)c([N+](=O)[O-])c2)S1 | 7.2 | 4.5% | 6.5% | -10.6 | x | 31.7%[5.75 µM]
Cc1ccc(CSc2nnc(-c3ccccn3)n2N)cc1 | 22.8* | 3.5% | 17.1% | 107.2* | -3.1% | 19.5%
CCOC(=O)c1cc(NCc2cccs2)ccc1N1CCOCC1 | 1.1 | -11.2% | -10.4% | -9.7 | -2.0% | 1.47µM*
CC(CC(=O)NCc1ccccc1)C1CCCO1 (centres undefined) | 17.5* | -15.1% | 30.8% | 25.9* | -2.5% | x
CCOc1ccc(CCNC(=O)c2c(C)oc3ncn(CC(C)C)c(=O)c23)cc1 | x | 5.9% | x | x | x | x
CC(C)c1ccc(C2NC(=O)NC3=C2CCc2ccccc23)cc1 (centres undefined) | 17.5 | u | x | 77.1 | -6.7% | u
Cc1ccc(-c2nc(C)c(CCNC(=O)C(=O)Nc3ccc(C)c(Cl)c3)s2)cc1 | x | 4.8% | x | x | x | x
CCOc1ccc(-n2cc(-c3ccccc3)c3c(NC4CCCC4)ncnc32)cc1 | x | -2.5% | x | x | x | x
